Records with an inconclusive call do not appear. A call without a number means that no potency is given here. Calls of active or inactive are those of the source. Calls follow the shape of the dose curve; as a rule, active = well fitted inhibition curve with a large enough effect; inconclusive = small, poorly fitted or top-dose-only effect; inactive = flat fitted curve, though single readings scatter.
The compounds below were run against Lysosomal acid glucosylceramidase (Homo sapiens) (UniProt P04062) (assay: qHTS Assay for Inhibitors and Activators of N370S glucocerebrosidase as a Potential Chaperone Treatment of Gaucher Disease: Activity in N370S Spleen Homogenate Using a Red Fluorescent Substrate). Details: red fluorogenic substrate; series mostly up to 49.6 µM.
Sequence of Lysosomal acid glucosylceramidase (Homo sapiens) (P04062 whole entry N409S): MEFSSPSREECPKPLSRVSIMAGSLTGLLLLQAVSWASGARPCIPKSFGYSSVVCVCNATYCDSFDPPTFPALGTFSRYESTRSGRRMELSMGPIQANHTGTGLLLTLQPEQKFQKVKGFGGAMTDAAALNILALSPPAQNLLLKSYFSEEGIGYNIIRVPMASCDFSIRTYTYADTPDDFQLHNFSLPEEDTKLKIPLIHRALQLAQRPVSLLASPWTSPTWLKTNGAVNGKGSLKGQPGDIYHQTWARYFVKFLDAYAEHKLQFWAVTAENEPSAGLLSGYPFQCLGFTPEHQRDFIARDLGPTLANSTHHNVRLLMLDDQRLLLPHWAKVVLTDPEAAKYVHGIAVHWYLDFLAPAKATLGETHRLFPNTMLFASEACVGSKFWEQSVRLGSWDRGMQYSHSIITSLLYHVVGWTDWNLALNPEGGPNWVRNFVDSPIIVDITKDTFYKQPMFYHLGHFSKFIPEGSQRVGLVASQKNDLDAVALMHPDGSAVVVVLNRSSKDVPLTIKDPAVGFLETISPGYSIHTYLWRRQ
Excerpt: NIH Chemical Genomics Center [NCGC]
NIH Molecular Libraries Probe Production Centers Network [MLPCN]
Assay Submitter (PI): Wei Zheng
Glucocerebrosidase (GC) catalyzes the hydrolysis of beta-glucocerebroside to glucose and ceramide in lysosomes. Mutations in the glucocerebrosidase gene result in Gaucher disease, an autosomal recessive lysosomal storage disorder. Many of the mutations encountered in patients with Gaucher disease are missense alterations that may cause misfolding, decreased stability and/or mistrafficking of this lysosomal protein. […] These inhibitors include iminosugar analogs and three non-iminosugar inhibitors identified from a previous HTS of 62,000 compounds with the wild type recombinant enzyme. However, the enhancement of enzyme activity by the chaperone action of an enzyme inhibitor must be balanced against the direct inhibition of the enzyme. An enzyme activator could also function as a chaperone by binding to the enzyme and helping to correct its misfolding and mistrafficking. While activators for GC have not yet been identified, they may have better therapeutic potential than inhibitors. Therefore the discovery and development of chemical activators may provide a new strategy for the chaperone therapy.
We have optimized a new assay using N370S mutant GC derived from the spleen of a Gaucher patient. […] In addition, the MLPCN compound library has expanded, which increases the chance of finding new and better probes.
This confirmation assay tests for compound activity in spleen homogenate from a patient homozygous for the N370S mutation using an alternate resorufin-based substrate.
NCGC Assay Protocol Summary:
This is a fluorogenic enzyme assay with resorufin-beta-D-glucopyranoside as the substrate and mutant N370S glucocerebrosidase from human spleen homogenate as the enzyme preparation. Upon the hydrolysis of this fluorogenic substrate, the resulting product, […] which can be detected by a standard fluorescence plate reader. Data were normalized to the controls for basal activity (without enzyme) and 100% activity (with enzyme). The AC50 values were determined from concentration-response data modeled with the standard Hill equation.
Assay buffer: 50 mM citric acid (titrated with potassium phosphate to pH 5.0), 100 mM potassium chloride, 10 mM sodium chloride, 1 mM magnesium chloride, 0.01% Tween-20.
1536-well assay protocol:
(1) Add 2 ul/well of spleen homogenate (27 ug final)
(2) Add 23 nL compounds in DMSO solution. The final titration was 0.5 nM to 58 uM.
(3) Add 2 ul of substrate (1 mM final)
(4) Incubate at 37C for 40 min.
(5) Add 2 ul stop solution (1M NaOH and 1M Glycine mixture, pH 10)
(6) Detect the assay plate in a ViewLux plate reader (PerkinElmer) with Ex=365 nm and Em=440nm.
Keywords: Glucocerebrosidase, beta-glucosidase, Gaucher Disease, pharmacological chaperone, chaperone therapy, high throughput screening, glucocerebrosidase inhibitor, MLSMR, MLSCN, NIH Roadmap, qHTS and NCGC
CC(C)(C)C(=O)OCCNc1nc(-c2ccccc2)nc2ccccc12 was tested, and the Potency was 3.98 µM (active).
For O=c1cc(N2CCCCC2)c(-c2ccccc2)nn1Cc1c(Cl)cccc1Cl, the Potency was “inactive”.
With COc1cccc(NC(=S)N(CCCN2CCOCC2)Cc2cn(C)c3ccccc23)c1 the Potency was 4.47 µM (active).
In the case of Cc1cc(Nc2cccc(Cl)c2)nc2ccc(NC(=O)C3CCC(C)CC3)cc12 (centres undefined), the Potency is reported as “inactive”.
In the case of O=C(Nc1cc(Br)ccc1O)c1cnn2c(C(F)F)cc(C3CC3)nc12, the Potency is reported as “inactive”.
For CC1(C)CC(=O)C2=C(C1)c1c(ccc3ccccc13)NC2c1ccc(Br)o1 (centres undefined), the Potency was “inactive”.
O=C(NCc1ccccc1)c1ccc(NS(=O)(=O)c2ccccc2)cc1 was tested, and the Potency was “inactive”.
Oc1ccccc1Nc1nc(NCC2CCCO2)c2ccccc2n1 (centres undefined) was tested, and the Potency was “inactive”.
With O=C(CSc1nccc(-c2cccs2)n1)Nc1cccc(Cl)c1 the Potency was “inactive”.
With CCC(C)c1ccc(NC(=O)c2cnn3c(C(F)F)cc(C)nc23)cc1 (centres undefined) the Potency was “inactive”.
With Cc1cc(N2CCOCC2)nc2ccc(NC(=O)c3ccco3)cc12 the Potency was “inactive”.
In the case of Cc1cc(C)cc(N(CC(=O)NC2CCCCCC2)S(=O)(=O)c2c(C)[nH]c(=O)[nH]c2=O)c1, the Potency is reported as 0.794 µM (active).
In the case of Cc1cc(N2CCOCC2)nc2ccc(NC(=O)CCC3CCCC3)cc12, the Potency is reported as 15.8 µM (active).
In the case of Cc1ccc(NC(=O)COc2ccccc2C(=O)Nc2ccccc2)cc1Cl, the Potency is reported as “inactive”.
For Cc1cc(C)n2ncc(C(=O)Nc3cccc(O)c3)c2n1, the Potency was “inactive”.
Cc1cc(N2CCCCC2)nc2ccc(NC(=O)C3CCC(C)CC3)cc12 (centres undefined) was tested, and the Potency was 17.8 µM (active).
With CCOc1ccc(N(CC(=O)NC2CCCCCC2)S(=O)(=O)c2c(C)[nH]c(=O)[nH]c2=O)cc1 the Potency was 2.82 µM (active).
CCCC1CCC(C(=O)Nc2ccc3nc(N4CCOCC4)cc(C)c3c2)CC1 (centres undefined) was tested, and the Potency was 0.562 µM (active).
In the case of CSc1ccc(NC(=O)Nc2cc(C)ccn2)cc1, the Potency is reported as “inactive”.
For COc1cc(OC)cc(C(=O)N[C@H](C(=O)OCC(=O)Nc2cccc(F)c2)C(C)C)c1, the Potency was “inactive”.
In the case of Cc1ccc(S(=O)(=O)Nc2ccc(C(=O)NCc3ccccc3)cc2)cc1, the Potency is reported as “inactive”.
In the case of CC1CC(C)CN(C(=O)CSc2nc(Cc3cccs3)nc3ccccc23)C1 (centres undefined), the Potency is reported as “inactive”.
In the case of CCC(C)NC(=O)COC(=O)c1ccccc1OCC(=O)Nc1ccc(Br)cc1 (centres undefined), the Potency is reported as “inactive”.
In the case of Cc1cc(N2CCOCC2)nc2ccc(NC(=O)C3CCC(C)CC3)cc12 (centres undefined), the Potency is reported as 3.16 µM (active).

Source: PubChem BioAssay AID2613 (National Center for Advancing Translational Sciences (NCATS), 2010)
